# Rows were chosen to be rich in hits. Some 3.9% of all compounds tested hit in one or more screens of this group.
# CCHFV vOTU inh: CCHFV vOTU protease inhibition; hit rate 0.55% among 370,000; inhibition, % at 11.5 µM; Pep-AMC fluorescence; also: 0% = vehicle wells with enzyme and 100% = no enzyme wells
# GDH-TPI inh: inhibits GDH-TPI coupling enzymes, artifact for Mtb FBA screen; GDH-TPI coupled enzyme counterscreen, NADH absorbance; inhibition, % at 4.8 µM; hit rate 1.2% among 360,000; AID 588335;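 also: 0% = DMSO wells and 100% = wells lacking the enzyme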
# Mtb FBA inh: inhibitors of M. tuberculosis fructose-bisphosphate aldolase. P9WQA3. purified M. tuberculosis FBA, fluorescence read-out. inhibition, % at 1 µM. hit rate 2.3% among 360,000; in the data active = inhibition above about 27%;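 also: 0% = vehicle and 100% = reference inhibitor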
# Target sequence (P9WQA3 whole entry, looked up): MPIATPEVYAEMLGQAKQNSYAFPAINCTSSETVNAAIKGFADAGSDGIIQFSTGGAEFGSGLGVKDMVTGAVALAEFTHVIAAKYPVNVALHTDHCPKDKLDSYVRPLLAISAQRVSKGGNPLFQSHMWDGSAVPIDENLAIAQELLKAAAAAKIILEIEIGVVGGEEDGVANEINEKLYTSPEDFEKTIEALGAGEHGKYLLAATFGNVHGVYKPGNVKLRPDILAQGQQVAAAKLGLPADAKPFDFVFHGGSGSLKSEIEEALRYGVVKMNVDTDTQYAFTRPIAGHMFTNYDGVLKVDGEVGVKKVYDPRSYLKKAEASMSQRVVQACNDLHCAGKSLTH
# BH1578 lux ind: induces V. cholerae light production without autoinducers | V. cholerae BH1578 lux reporter, luminescence, 6 h | activation, % at 18.7 µM | hit rate 0.16% among 350,000; in the data active = activation mostly above about 9.7%, no sharp cut-off
# Numbers without * were called inactive; i = inactive; · = not tested or not shown; + = active, no number. Rule as the data show it, unless noted: active = inhibition above about 30%; inactive = the rest.
SMILES,CCHFV vOTU inh,GDH-TPI inh,Mtb FBA inh,BH1578 lux ind
COc1ccc(/C=N/Nc2cc(C)nc(N3CCOCC3)n2)cc1,-4,33*,0,0
CCN(CC)c1ccc(/C=N/N2CCN(Cc3ccc(Cl)cc3)CC2)c(O)c1,-9,4,5,i
CC(C)(C)NC(=O)Cn1c(=O)n(CC(=O)NC(C)(C)C)c2ccccc21,14,-3,0,i
Cn1cc(Cl)c(C(=O)N/N=C/c2ccc3c4c(cccc24)CC3)n1,·,36*,30*,0
COc1ccc2cc3cc(C(=O)N4CCCCC4C)oc3nc2c1 (centres undefined),-12,49*,40*,i
CN(C)c1ccc(C=NCCC2(c3ccccc3)CCOC(C)(C)C2)cc1 (centres undefined),7,56*,0,0
COc1ccc(NC(=O)Cn2c(CCC(=O)O)ccc2-c2ccccc2)cc1,-11,2,7,0
COC(=O)c1ccc2ccccc2n1,·,3,3,0
O=[N+]([O-])c1cccc(-c2ccc(C(=S)N3CCOCC3)o2)c1,13,41*,-5,i
CC(=O)Nc1cccc(-c2cc(C)c3cc4c(cc3n2)OCO4)c1,-8,32*,14,-6
Fc1ccc(-n2c(-c3ccco3)nc3nc4ccccc4nc32)cc1,-91,12,126*,1
Clc1cccc(Cc2c(-c3ccco3)nc3c4ccccc4ccn23)c1,4,·,·,·
O=S(=O)(c1ccc(Nc2ccc(-c3ccc4c(c3)OCCO4)nn2)cc1)N1CCCC1,-4,34*,1,i
Cc1ccc(NC(=O)c2ccc3snnc3c2)cc1C,24,3,-2,-3
O=C1c2ccccc2-c2c1cccc2C(=O)N1CCCCCC1,-22,8,3,0
COc1ccc(NC(=O)CCc2nnc3ccc(NCc4ccco4)nn23)cc1,-12,1,-1,-1
Cc1[nH]n(-c2cccc3ccccc23)c(=O)c1C=Nc1ccc2[nH]c(=O)[nH]c2c1,15,35*,0,-8
Cc1ccc(C(=O)/C=C2/NC(=O)CS2)cc1,8,31*,-2,0
O=C(NCCO)/C(=C\c1cccs1)NC(=O)c1cccs1,8,16,-4,-3
CCn1ccnc1CN(C)Cc1c(C(=O)N2C[C@@H](C)O[C@@H](C)C2)nc2ccc(Cl)cn12,-7,4,2,i
CC(C)Cn1c(N)c(C(=O)COC(=O)c2nccnc2N)c(=O)n(C)c1=O,-147,15,+,i
COc1ccc(/C=C2/SC(=O)N(CCC(=O)Nc3ccc(S(=O)(=O)Nc4nccs4)cc3)C2=O)cc1,10,34*,-6,i
Cc1cc(C)c(S(=O)(=O)NCCSCc2ccco2)c(C)c1,14,-8,-2,i
C=CCn1c(O)c(C=Nc2ccc(OC)cc2C)c(=O)[nH]c1=O,-2,43*,0,i
N=c1c(C(=O)NCc2ccco2)cc2c(=O)n3ccccc3nc2n1CC1CCCO1 (centres undefined),-32,20,+,-1
SMILES,CCHFV vOTU inh,GDH-TPI inh,Mtb FBA inh,BH1578 lux ind
N#CCCn1cc(C(N)=O)c(-c2ccc3ccccc3c2)n1,-11,8,1,1
Cc1ccc(S(=O)(=O)c2nnn3c2nc(NCCCN2CCCC2=O)c2ccccc23)cc1C,9,3,31*,i
Cc1ccccc1C(=O)Nc1ccc2c(C#N)c3nc4ccccc4nc3n2c1,-13,9,2,-3
CNc1cncc(-c2ccc(S(C)(=O)=O)cc2)n1,-316,16,171*,i
CCN(CC(=O)Nc1sc2c(c1C#N)CCC(C)C2)CC(=O)NC1CCS(=O)(=O)C1 (centres undefined),-13,10,3,0
Cc1c(OCC(=O)NC(Cc2ccc(Cl)cc2)C(=O)O)ccc2c1oc(=O)c1ccccc12 (centres undefined),-21,16,17,-1
CCOC(=O)Nc1cc2c(cc1[N+](=O)[O-])-c1ccccc1C2=O,-14,0,-4,-3
Cc1ccc(NC2=C/C(=N/S(=O)(=O)c3cccs3)c3ccccc3C2=O)cc1C,1,2,2,i
COc1ccccc1C(=O)NCCCN1CCCC1=O,0,-11,-1,-1
COc1ccc(N2CCN(C(=O)C(=O)c3c(C)[nH]c4ccccc34)CC2)cc1,23,13,1,-5
Cc1cc(=O)oc2cc(OC(=O)c3nn(C(C)C)c(=O)c4ccccc34)ccc12,-385,14,+,0
COc1ccc(CNC(=O)c2ccc(Cl)c(S(=O)(=O)N3CCCCCC3)c2)cc1,0,9,-4,-1
O=C(/C=C/NCc1cccnc1)c1ccc(-c2ccccc2)cc1,6,36*,5,0
Cc1ccc(C(=O)N/N=C/c2ccc3c(c2)OCO3)o1,-1,40*,1,-2
Nc1nc(N)c2[nH]c(-c3ccccc3)nc2n1,-146,11,+,2
CC1CCCN(CCCNC(=O)c2coc3nc4ccccc4nc23)C1 (centres undefined),-88,1,155*,·
CC(=O)Nc1nc2n(n1)C(c1ccc(F)cc1)C=C(c1ccccc1)N2 (centres undefined),-19,13,17,i
C=CCn1c(=O)c2ccccc2n2c(SC(C)C(N)=O)nnc12 (centres undefined),-12,3,0,i
CCN1C(=O)/C(=C/C=C2/Sc3ccccc3N2CCO)SC1=S,1,15,-6,236*
COc1ccccc1CNC(=O)C1CCCN(S(=O)(=O)c2cnc[nH]2)C1 (centres undefined),2,8,-1,0
CCN(C(=S)NCCOC)c1cccc2ccccc12,-14,-2,3,1
CCCC(=O)NC1=C(N2CC2)C(=O)C(NC(=O)CCC)=C(N2CC2)C1=O,28,33*,-2,11
COC(=O)C(=N/Nc1ccccc1C(=O)OC)/C(C)=N/O,15,44*,-4,0
O=C(Oc1ccc(/C=N/NC(=O)c2ccccc2O)cc1)c1ccccc1,-8,17,2,·
CN=c1oc2ccc(Cl)cc2cc1C(N)=O,-8,4,12,i
SMILES,CCHFV vOTU inh,GDH-TPI inh,Mtb FBA inh,BH1578 lux ind
COc1ccc(NS(=O)(=O)c2ccc3oc(=O)c4[nH]c(=O)c(=O)n(C)c4c3c2)cc1,21,34*,3,0
COc1cc(/C=N/NC(=S)NC2CC3CC2C2C=CCC32)ccc1O (centres undefined),-6,37*,1,i
COc1ccc(CN2CCc3c([nH]c4ccccc34)C2)cc1Br,14,43*,11,0
COc1cccc(-c2coc3cc4oc(=O)c(CCC(=O)O)c(C)c4cc23)c1,16,0,3,0
O=[N+]([O-])/C=C\c1ccc(N2CCOCC2)cc1,11,0,-21,0
Cc1cccc2cc(C#N)c(NCc3ccccc3)nc12,9,-1,30*,-1
COc1ccc(-c2nc3c(s2)CN(S(C)(=O)=O)CC3)cc1OC,-59,3,127*,1
Cc1ccc(OCCOCCNC(C)(C)C)c([N+](=O)[O-])c1,1,5,2,i
